# Data published in the supplement of paper PMC11417369.
# ± gives the standard deviation of the averaged measurements. Whole data set: some 25,000 sequences, median “ln(normalized median fluorescence intensity)” near 8.6, cut for the highest 2% near 10. Only a selection was taken, and the highest values are over-represented in it overall.
# Test system: PfAP2-EXP AP2 domain (GST-tagged)
# Assay: gcPBM binding intensity (ln(normalized median fluorescence intensity)); higher = stronger DNA binding
# Summary of the method: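 The highest Masliner-normalised natural-log median intensity across replicate spots of either probe orientation is reported as binding intensity. GST-tagged P. falciparum DNA-binding domains expressed in E. coli were applied for 1 h to an Agilent 4 × 180k array of primer-extended double-stranded 36-bp intergenic genomic probes plus negative controls, and bound protein was detected with Alexa488 anti-GST antibody and scanned at 488 nm.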
row,Sequence,gcPBM binding intensity (ln)
1,ATATGATAAATTATATGTACTTAAAATATATTATAA [XGTACX_site5904],8.26 ± 0.18
2,AAAAAAAAAAAAAAAGTGCACTGAAAATATATTGAA [GTGCAC_site9395],9.04 ± 0.2
3,TAATAAAAAAAGTGCACACACATAATATATATATAT [CACACA_site3340],9.74 ± 0.28
4,CATATTATTATTTTGGTGCATACTTATATATATTTT,8.75 ± 0.31
5,TAAATAAAAAAACACACACACATATATATATATATA [CACACA_site2269],10.2 ± 0.25
6,TAAAAAATAAATATATGTACATATTTATTTTTTTTT [XGTACX_site850],8.21 ± 0.35
7,AATGTTTTTGTGAGATGTATAAATTTTATTTTATTT [XGTACX_negctrl_site413],8.38 ± 0.38
8,ATGAAGATTTAAAAATGTACATATGATCTATGTCCT [XGTACX_site8409],8.38 ± 0.36
9,AATAATATCATTTAGACACACACTCTTACAATATGT [CACACA_site8832],8.61 ± 0.45
10,TATATAGAGAGATATGCACACTGTATGAATGCCCCC [CACACA_site5476],10.3 ± 0.38
11,AAATATATAATACATATGTAATATGCATATATATAT [GTGCAC_negctrl_site450],9.72 ± 0.16
12,TAGTTGTGAGTTACATGTACATGTATTTATTTTTTA [XGTACX_site7088],8.88 ± 0.47
13,TATATATATATATATATACACACTATATAATTCAAA [CACACA_site1023],10.2 ± 0.44
14,TATTTTTTCTTAAACACACACATATATATATATAAT [CACACA_site5567],8.56 ± 0.39
15,TAATTTAAAAATTCCTGTACTCAGTTTTTTCTATTT [XGTACX_site4961],8.48 ± 0.39
16,ATACACAAATGCATACGTACATATATATATATATAT [XGTACX_site3504],10.2 ± 0.33
17,AGAGGGGAAAACATGATGCACTAGTATAACCAAGAA,9.22 ± 0.34
18,TATAAAATTACATTTTGTCATTTATTTTTTCCCACT [TGCATGCA_negctrl_site110],8.28 ± 0.45
19,ATTATAACACCTCCCCCCCTTTTTTTATGAAGACCA [CACACA_negctrl_site1043],10.6 ± 0.18
20,AAAAAAAATATATTACAAAACTTAGGATCCTAATAT [CACACA_negctrl_site470],8.48 ± 0.39
21,ATATATATATATATATGTACTAAATATTCATCCTTA [XGTACX_site6039],10.2 ± 0.3
22,AAAAGGAACAGACACACACACATATATAAATATGTA [CACACA_site7656],8.4 ± 0.59

row,Sequence,gcPBM binding intensity (ln)
1,ACAAAAAAATAAAATATATATATATATATAATATAT [CACACA_negctrl_site805],8.58 ± 0.16
2,AATATTTTAAATATTGCATGCAATGAAAAATGTAAA [TGCATGCA_site139],10.2 ± 0.31
3,AAAAAAAAAAAACACACACACACACCCAAATATATA [CACACA_site150],8.49 ± 0.61
4,ATAATAAAAAAAAATGCACACATATATATATATATA [CACACA_site8766],10.3 ± 0.34
5,TTATAATTTAATAAATGTACATAAATAATATACATA [XGTACX_site7271],8.26 ± 0.18
6,ATCTTTCCTATTTGTAGTACAAAAAAAAAAAAAAAA [XGTACX_site5485],8.44 ± 0.18
7,TATATATATATATATGCACACATTTATACAATTTTA [CACACA_site2986],10.2 ± 0.3
8,ATATAATTCAAATACAGTACATATACAATATATACA [XGTACX_site1191],8.21 ± 0.3
9,ATAATGTTTTATAATACACACATTATATATATAAAT [CACACA_site6101],8.4 ± 0.37
10,AAAAAAAAAAAAGAAACACACACATATATATATATA [CACACA_site8525],10.1 ± 0.31
11,AAATTATATCCCCTTTGTACTTACAGATCTTTATAC [XGTACX_site8163],8.77 ± 0.51
12,AATGATTTTAAATGAACATAATTTATATTCATAACA [GTGCAC_negctrl_site256],8.04 ± 0.42
13,AAAATAAAAAGAAAAAATAAAAAGAAAAAATAAAAA [CACACA_negctrl_site120],8.33 ± 0.44
14,TCAAAGCACAGATACACACACATATATATATATATA [CACACA_site287],10 ± 0.42
15,CTTAAAAAAAAAAAATGTACACATAAAAAAAATACA [XGTACX_site6700],8.52 ± 0.35
16,TATATTTACTTATGAAGTACATATATATATATATAT [XGTACX_site5069],10.3 ± 0.21
17,ATAAAAAGGAAACACACACACACACCCATATATATA [CACACA_site904],8.73 ± 0.44
18,AAATATTAAATGGAAAACAAATATATATATCTTAAT [XGTACX_negctrl_site383],8.56 ± 0.38
19,TTACACATACATATGTGGGAAAATATTGCTACATAT [CACACA_negctrl_site463],8.57 ± 0.49
20,ATATTTTATTATTGTTGTACTTTTTTTTGATTGTTT [XGTACX_site4090],8.81 ± 0.42
21,TATATATATATAAGCACACAAACAAAAAAAATTATA [CACACA_site3897],9.74 ± 0.27
22,TAATTTTTTTTTTTTTTTTTTTTTTTTTTTTTCCTT [CACACA_negctrl_site1095],7.8 ± 0.61

row,Sequence,gcPBM binding intensity (ln)
1,TGTATGAAATATATTACACACATATAAAATCTATAT [CACACA_site6514],8.35 ± 0.57
2,AAAAAAAAAAAAAAATGTACATAAAAATGATATAAT [XGTACX_site4096],8.7 ± 0.55
3,AAGAAAAGCAAACAAGTGCATAATAACAAAAAAAAT [GTGCAC_site9725],9.13 ± 0.46
4,AAAACAAACGGACACACACACATATATATATATATA [CACACA_site5924],10.1 ± 0.32
5,AAAAAACACTTAAGGTGTACCTTTTAATATAAGTAT [XGTACX_site2397],8.38 ± 0.3
6,TTAAAAGAAAATAGGTGTACACATAATATATACATA [XGTACX_site7697],8.92 ± 0.057
7,ATAAAAACATAAAAATGTACATATATATATATATAT [XGTACX_site7165],10.1 ± 0.25
8,TATATATATATATATTGTACATATTAATATTAGAAA [XGTACX_site8923],10.1 ± 0.39
9,AAGAAATAAATACATACACACATATATATATATATA [CACACA_site3362],10 ± 0.34
10,AAAAAAAAAAAAAAAGTGCATATATAAATATTGTAT [GTGCAC_site9459],8.62 ± 0.3
11,ATTTTTTATTGTTATAAAAAAAAAATTAAACAATTA [CACACA_negctrl_site1077],8.19 ± 0.46
12,ATATTTTATTTATATACACACACATATATATATTAT [CACACA_site8177],8.79 ± 0.47
13,AAATAAAATAAAAACATGCACACTTTATTTTTTTTA [CACACA_site2800],8.49 ± 0.26
14,GTATATAAGTATATATGTACATATATTTTATATATA [XGTACX_site4745],8.42 ± 0.23
15,AATGTACAAATACGTACACACATATATATATATATA [CACACA_site1542],10.1 ± 0.42
16,TTTGCAACATATAAAAGTACAAATAATATATTTATT [XGTACX_site890],8.41 ± 0.43
17,TATTTATATTTATATACACACATACATATTTATATT [CACACA_site6535],8.41 ± 0.33
18,TATTGCCCTTGACACACACACATATAAATAAATATA [CACACA_site7220],8.63 ± 0.37
19,AGGTAGTTCTGTATCACACACATATATATATATATA [CACACA_site2214],10.3 ± 0.47
20,TGCTTTTATTTCTTCACACATATGTAAAAAAAAGAA [CACACA_site5906],8.76 ± 0.42
21,CCTTGCCCCAGGAGTTCACACACATAATAGATTGTC [CACACA_site8138],8.82 ± 0.64
22,TTATATATTTTTATGTGTACTTATATATATATATAT [XGTACX_site6211],10 ± 0.13
